Screening data from PubChem.
In the library only some 1.4% were active in any assay of this set; here they are far more common.
RXFP1 agonist – activates the human relaxin receptor RXFP1; HEK293T-RXFP1 cAMP TR-FRET, 30 min; response scale: percent of porcine relaxin response, buffer zero; Potency, µM (top dose mostly 57.5 µM), usual class: activators; actives 0.3% (n = 370,000); Q9HBX9; also: nearly all actives have a fitted effect of over 60% in size
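Agonist response is measured as cAMP accumulation in an RXFP1-transfected HEK293T line under PDE4 inhibition. Values are scaled between buffer-only and 29 nM porcine relaxin, and EC50s come from standard Hill equation fits.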
GRP78 ERSR act – inducers of ER stress response in human glioma cells | U87-MG GRP78 promoter luciferase reporter, 16 h | Potency, µM, actives largely listed as activators | actives 0.02% (n = 420,000) | AID 602332; also: series mostly up to about 76 µM; nearly all actives have a fitted effect of over 35% in size
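ERSR induction read as luciferase luminescence (Bright-Glo, 10 min at room temperature) in stably transfected human U87-MG glioma cells exposed to compounds for 16 h, using GRP78 as sensor.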
KCNH2 WT inh – inhibitors of human wildtype KCNH2 potassium channel; activity change, % at 1.84 µM; U2OS, BacMam KCNH2, thallium flux FluxOr; active compounds read low; Q12809; AID 720551; actives 0.37% (n = 340,000);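 active = maximum activity change below -70%; inconclusive = maximum activity change between -70% and -50%; inactive = maximum activity change above -50%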
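U2OS cells were transduced with wild-type KCNH2 virus (2.03 x 10^8 / mL) for 4 h at room temperature, then cultured overnight at 37 C. Thallium flux was read with FluxOr dye. Rate constants were normalized to DMSO controls.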
RXFP1 antagonist – blocks the human relaxin receptor RXFP1. Q9HBX9. activity change, negative = inhibition, % at 57.5 µM. actives 0.59% (n = 350,000). HEK293-RXFP1, relaxin-stimulated cAMP HTRF, 30 min; active compounds read low;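 active = activity change of -60% or lower, but not beyond a set lower limit; inconclusive = change between -60% and -40%, or beyond the set limit; inactive = change above -40%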
KCNH2 3.1 inh – blocks the human KCNH2 3.1 channel isoform | U2OS KCNH2 3.1, thallium flux FluxOr; active compounds read low | activity change, % (tested at about 1.8 µM) | actives 0.95% (n = 340,000);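 active = maximum activity change below -70%; inconclusive = maximum activity change from -70% to -50%; inactive = maximum activity change above -50%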;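 also: thallium influx rate constant from kinetic fluorescence after stimulation buffer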
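Normalized rate constant (relative to positive and negative DMSO controls) derived from a 2 min kinetic fluorescence read after stimulation; U2OS cells expressing the 3.1 isoform via virus at 1.77 x 10^8 /mL.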
PTHR1 ag – activates the human parathyroid hormone receptor PTHR1. Q03431. Potency, µM (titrated, usually from 115 µM), usual class: activators. HEK293 GP2 PTHR1 cells, GloSensor cAMP luminescence, 1 h. actives 0.075% (n = 410,000). AID 743266; also: nearly all actives have a fitted effect of over 55% in size
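HEK-293-derived GP2 cells expressing PTHR1 and a GloSensor cAMP reporter, 3,000/well, plated overnight, given luciferin plus IBMX (each 0.5 mM as added) for 1 h at 37 °C, then compound for 1 h at 37 °C. Luminescence was read after 15 min at room temperature.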
A number is an active result; – = inactive; ? = inconclusive; · = no result given. Unless noted, calls follow the shape of the dose curve; as a rule, active = well fitted curve in the direction sought with a large enough effect; inconclusive = small, poorly fitted or top-dose-only effect, or another doubt; inactive = no such curve, though single readings can be large; an effect the other way counts as inactive or inconclusive.

SMILES	RXFP1 agonist	GRP78 ERSR act	KCNH2 WT inh	RXFP1 antagonist	KCNH2 3.1 inh	PTHR1 ag
CCc1sc(C(=O)Nc2nc(-c3ccccn3)cs2)cc1C	·	–	–	-69	–	–
CCN(CC)CCNc1nc2cc(OC)c(OC)cc2c2nc(-c3ccccc3)nn12	–	–	–	–	–	–
Cc1ccc(-c2nn(C)c(=O)c3ccccc23)cc1CNC(=O)CSc1nc2ccccc2o1	–	–	–	–	–	–
O=C1S/C(=C\C=C\c2ccco2)C(=O)N1c1ccc(O)cc1	–	–	–	-63	–	–
CCOC(=O)COc1ccc(C2C(C(=O)OC)=C(C)NC3=C2C(=O)c2ccccc23)cc1Cl (stereo unspecified)	–	–	·	–	·	–
Cc1cc(C)c(OCCCCNCc2ccccc2)c(Cl)c1	–	–	–	-107	–	–
O=C1CSc2ccc(C(=O)O)cc2N1	–	–	–	-77	–	–
O=C(C1CCCN1S(=O)(=O)c1cccc2nsnc12)N1CCN(c2ccc(F)cc2)CC1 (stereo unspecified)	–	–	–	–	-73.6	–
O=C(COC(=O)c1ccccc1)NCC1COc2ccccc2O1 (stereo unspecified)	·	–	-245.5	–	–	–
Cc1ccc(Nc2nc(-c3c(C)nc4ccccn34)cs2)cc1	–	–	–	–	-78.0	–
CCOc1ccc(CNCc2ccccc2Cl)cc1	–	–	–	–	–	–
CCCN1CCC(=O)N([C@H](CSc2ccccc2)c2ccccc2)CC1	–	–	–	·	-94	–
O=S1(=O)C[C@@H](N2CCCC2)[C@H](COCc2ccccc2)N1	·	–	·	·	·	–
CCOC(=O)N1CCN(C(=O)C[C@@H]2C[C@@]3(C(=O)OC)CCCCC=C3N(Cc3cccc4ccccc34)C2=O)CC1	·	·	·	·	·	–
O=C(CCN1CCN(C/C=C/c2ccccc2)CC1)Nc1ccc(Cl)cc1	–	–	–	–	-99.0	–
Clc1cccc(Cl)c1CNCCCSc1ncccn1	–	–	–	–	–	–
CC1CCN(CCCCOc2ccc(Cl)cc2)CC1	–	–	–	–	-76	–
CC(C)OC(=O)c1ccc(NCc2cc(O)ccc2O)cc1	·	–	–	-63	·	–
CC(=C/c1ccc(C(C)C)cc1)/C=N/NC(=O)CSc1ccccn1	–	–	–	–	–	–
COC(=O)[C@]1(C)CCC[C@@]2(C)C3CC[C@@]4(C)C[C@]3(CCC21)CC(=O)N4 (stereo partly specified)	–	–	–	·	–	–
CC(C)(C)C(=O)N1CCN(c2ccc(NC(=O)c3ccco3)cc2)CC1	–	–	–	-83	–	–
CN(Cc1nccn1C)C(=O)c1cc(COc2ccc3ncccc3c2)on1	–	–	–	–	–	–
CCN(C[C@H]1N[C@@](C)(C(=O)OC)[C@H]2C(=O)N(C)C(=O)[C@@H]12)C(=O)COc1ccccc1	·	–	-218	·	–	–
O=C(Nc1ncccn1)c1ccc([N+](=O)[O-])o1	18µM	–	–	–	–	–
COc1ccc(C(=O)COC(=O)C2CCN(c3ccc(C(F)(F)F)cn3)CC2)c(OC)c1	–	–	–	–	–	–
SMILES	RXFP1 agonist	GRP78 ERSR act	KCNH2 WT inh	RXFP1 antagonist	KCNH2 3.1 inh	PTHR1 ag
Cc1ccc(C)c(NC(=O)NCCN2CCCCC2)c1	–	–	–	-77	–	–
CC(=O)CSc1nnc(-c2ccc(S(=O)(=O)N3CCOCC3)cc2)n1C	–	–	–	–	–	–
Cc1ccc(-n2cccc2/C=C2/C(=N)N3C(=NC2=O)SN=C3S(C)(=O)=O)cc1Cl	–	–	–	–	–	–
CCOc1ccc(Cl)cc1S(=O)(=O)NC1CCCC1	–	–	–	–	–	–
CCCNC(=O)c1ccc(Cn2c(=O)c3cccn3c3cccnc32)cc1	–	–	·	–	·	–
CCN(CC(=O)Nc1ccc2c(c1)OCCO2)C(=O)/C=C/c1cccc(Br)c1	–	–	–	–	–	–
CCCCNC(=O)CCCn1c(=S)[nH]c2cc3c(cc2c1=O)OCO3	–	–	–	?	–	–
C/C=C(\C)C(=O)NCCN1C2=NC[C@H](Cc3ccccc3)N2C[C@@H]1Cc1ccc(OC)cc1	·	–	–	·	-83.2	–
COc1ccc(CCN(C)C(=O)CSc2ncnc3sccc23)cc1OC	–	–	–	–	–	–
